Compound activity deposited in PubChem BioAssay by The Scripps Research Institute Molecular Screening Center.
Shown are actives, neighbours in structure and some others; about 1.1% of the full set was active somewhere.
SRC3 inh: inhibitors of human steroid receptor coactivator 3 (SRC3). HEK293 GAL4-SRC3 luciferase reporter, luminescence. inhibition, % at 3.6 µM. 360,000 tested, 0.17% active;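 active means inhibition above a per-campaign cutoff, the mean of all compounds plus 3 SD, cut at about 60% in these data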;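 further: 0% = DMSO-treated cells and 100% = gossypol-treated cells at 36 µM; higher means less SRC3-driven luciferase light from the GAL4 reporter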
COUP-TFII inh: NR2F2 (human) inhibition, primary screen | P24468 | HEK293T NGFI-A luciferase reporter, luminescence | inhibition, % at 8.6 µM | 370,000 tested, 0.7% active | AID 686940;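 active means inhibition above a per-plate cutoff, mean inhibition of test wells between control levels plus 3 SD, cut at about 38% in these data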;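 further: cells cotransfected with COUP-TFII expression vector driving the NGFI-A reporter; 0% = median of COUP-TF2 test wells and 100% = reporter-only cells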
Target sequence (P24468 whole entry, looked up): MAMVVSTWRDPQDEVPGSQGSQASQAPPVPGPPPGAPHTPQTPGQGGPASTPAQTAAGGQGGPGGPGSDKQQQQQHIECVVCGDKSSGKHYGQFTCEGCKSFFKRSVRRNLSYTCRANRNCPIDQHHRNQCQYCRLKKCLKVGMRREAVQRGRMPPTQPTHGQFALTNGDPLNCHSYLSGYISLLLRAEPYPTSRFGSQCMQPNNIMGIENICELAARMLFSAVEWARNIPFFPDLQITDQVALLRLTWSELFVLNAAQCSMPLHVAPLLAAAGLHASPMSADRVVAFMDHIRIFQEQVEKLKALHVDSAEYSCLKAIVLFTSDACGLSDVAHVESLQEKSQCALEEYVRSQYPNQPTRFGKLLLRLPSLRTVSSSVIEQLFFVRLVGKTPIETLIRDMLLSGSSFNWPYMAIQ
NCOA2 inhibitor: inhibits human steroid receptor coactivator 2. Q15596. HEK293 GAL4-SRC2 luciferase reporter, luminescence. inhibition, % at 9 µM. 370,000 tested, 0.17% active. AID 651957;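 active means inhibition above the mean inhibition of all tested compounds plus 3 SD, set per campaign, cut at about 52% in these data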;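 further: 0% = DMSO treated cells and 100% = cells given Gossypol at 36 µM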
SRC1 inh: human NCOA1 inhibition. inhibition, % at 3.6 µM. AID 588354. HEK293 GAL4-SRC1 luciferase reporter, luminescence. 360,000 tested, 0.12% active. Q15788;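 active means inhibition above the campaign mean plus 3 SD, with each screening campaign given its own cutoff, cut at about 60% in these data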;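 further: 0% = DMSO treated cells and 100% = gossypol at 36 µM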
GalR3 antagonist: blocks the human galanin receptor 3 | HEK293 GalR3-CNG cAMP membrane potential fluorescence; galR3 body fused to GalR1 C-terminus | inhibition, % at 3 µM | 360,000 tested, 0.44% active | AID 651719;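 active means inhibition above the screen-wide average plus 3 SD, cut at about 13% in these data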;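 further: forskolin and galanin both at EC90 stimulate the cells; cAMP rise reported by CNG channel membrane potential dye signal; 0% = forskolin plus galanin with DMSO and 100% = forskolin alone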
NR5A2 inv ag: suppresses constitutive activity of human LRH-1; O00482; HEK293T StAR-luciferase reporter, LRH-1 transfected, 24 h; inhibition, % at 3.6 µM; 360,000 tested, 0.13% active; AID 602396;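 active means inhibition above the mean inhibition of all tested compounds plus 3 SD, cut at about 73% in these data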;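 further: 0% = DMSO wells and 100% = reporter-only cells lacking LRH-1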
Gal4-VP16 ctr: inhibits VP16 reporter, flagging COUP-TFII antagonist hits; shares compounds with COUP-TFII inh; HEK293 Gal4-VP16 luciferase reporter, luminescence; inhibition, % at 8.5 µM; 2,500 tested, 25% active; AID 687007; in the data active means inhibition above about 13%
NR2F2 inh conf: confirmation of human COUP-TFII (NR2F2) inhibitors; shares compounds with COUP-TFII inh; HEK293 NGFI-A luciferase reporter, luminescence; inhibition, % at 8.5 µM; 2,500 tested, 45% active;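 active means mean inhibition over three repeats above a set limit taken from the earlier primary screen, cut at about 38% in these data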;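 further: 100% = cells given the luciferase reporter alone without the COUP-TF2 vector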
An asterisk follows results filed as active; · = no result given.

SMILES | SRC3 inh | COUP-TFII inh | NCOA2 inhibitor | SRC1 inh | GalR3 antagonist | NR5A2 inv ag | Gal4-VP16 ctr | NR2F2 inh conf
COc1ccc(NC(=O)c2ccc(CN3CCc4ccccc4C3)cc2)cc1OC | -3.5 | -3.0 | -34.1 | 2.3 | -4.0 | 4.4 | · | ·
Cc1cc(/C=C2\SC(=S)N(C)C2=O)c(C)n1-c1ccccc1O | -7.1 | 42.8* | 13.3 | -14.2 | -5.1 | -1.6 | -106.8 | 13.0
CC(c1nccs1)N(C)C(=O)CCc1nnc(-c2ccc(-c3ccccc3)cc2)o1 (stereo not drawn) | 12.7 | 10.7 | 37.5 | -3.0 | -3.5 | 13.4 | · | ·
CCN(CC)S(=O)(=O)c1ccc(Cl)c(NC(=O)COC(=O)c2ccc(O)cc2)c1 | 14.4 | 17.8 | 7.0 | -17.0 | -1.5 | -26.5 | · | ·
Cc1ccc(/C=C2/SC(=S)N(CCCC(=O)Nc3ccc(O)cc3)C2=O)cc1 | 36.2 | 70.0* | 84.6* | 42.3 | -6.2 | 41.1 | -78.2 | -12.9
O=S1(=O)N[C@H](Cc2ccccc2)COc2cc(N3CCCC3)ccc21 | · | 2.2 | -10.5 | · | · | · | · | ·
Cc1ccc(NC(=O)c2cnc(N3CCN(c4ccccn4)CC3)c3ccccc23)c(Br)c1 | 27.0 | 38.3* | 18.0 | 37.1 | -4.0 | 20.9 | -6.2 | 39.2*
COc1ccc(CN2C(C(=O)NCC(C)C)CSCCS2(=O)=O)cc1 (stereo not drawn) | · | -15.5 | 18.4 | · | · | · | · | ·
Cc1ccc(C(=O)NNC(=O)CCCN2C(=O)/C(=C/c3ccccc3Cl)SC2=S)cc1 | 34.3 | 47.0* | 63.0* | 20.7 | -0.5 | 10.7 | 31.6* | 32.8
CC(=O)c1cccc(NC(=O)C2Cc3c(-c4ccccc4Oc4ccccc4)ccnc3O2)c1 (stereo not drawn) | -5.4 | 40.6* | 4.4 | 21.3 | -3.5 | 35.0 | -6.6 | 12.2
Cn1c(=O)cc(OCCCC(=O)Nc2cc(-c3ccncc3)ccn2)c2ccccc21 | · | 46.3* | · | · | · | · | 23.4* | 39.5*
COc1ccc(NC(=O)C2Cc3c(-c4ccc(Cl)cc4)ccnc3O2)cc1OC (stereo not drawn) | 14.1 | 64.1* | 30.0 | 18.0 | -6.5 | 28.7 | 6.6 | 54.0*
O=C(Nc1ccncc1)c1cccc(S(=O)(=O)N2CCN(c3ccc(F)cc3)CC2)c1 | 16.8 | 47.3* | 23.2 | 21.9 | 0.8 | 24.7 | 7.2 | 30.9
Cc1[nH]c2ccc(C(=O)NCCCN3CCOCC3)cc2c1C | 9.1 | -15.2 | -0.5 | 2.7 | 3.2 | 0.9 | · | ·
CCN(Cc1ccncc1)C(=O)c1cc(COc2c(C)cccc2C)on1 | -6.6 | 18.6 | 8.8 | -15.0 | 2.9 | -21.0 | · | ·
OC[C@@H]1CN(Cc2ccc(F)cc2)C[C@H](n2cnc3c(Nc4ccccc4)ncnc32)O1 | -8.1 | 7.2 | -5.6 | -12.8 | -8.0 | 8.8 | · | ·
COC(=O)c1cc2c(c3c4cc(F)ccc4n(S(=O)(=O)c4ccc(C)cc4)c13)C(=O)N(Cc1ccc(C(F)(F)F)cc1)C2 | · | -11.6 | -8.7 | · | -3.0 | · | · | ·
CCn1c(Cl)c(C=O)s/c1=N\S(=O)(=O)c1ccccc1 | 18.4 | 51.3* | 40.0 | -154.7 | -0.1 | 32.5 | 47.6* | 36.0
CCC(C)N(c1nc(C)nc2c1nnn2Cc1ccccc1)C(C)CC (stereo not drawn) | · | 23.6 | 1.8 | · | · | · | · | ·
O=C(Nc1ccc2c(c1)OCCO2)c1ccc(Br)c(S(=O)(=O)N2CCOCC2)c1 | 12.2 | 5.2 | 37.5 | 0.0 | -5.9 | 0.8 | · | ·
CCn1c2c(n(C(C)=O)c1=O)C[C@@H](c1ccccc1)[C@@H](C)[C@@H](C(=O)N1CCCC1)C2 | · | -8.3 | 13.7 | · | -4.8 | · | · | ·
CCOC(=O)c1cnc(-n2nc(C)cc2C)nc1NC1CCCC1 | 23.4 | 44.3* | 21.9 | 3.1 | -5.6 | 43.9 | 7.0 | 56.2*
Cc1nn(-c2ccccc2)c(Cl)c1C(=O)NC1CCCCC1 | -1.3 | -5.6 | -21.1 | -8.8 | -0.3 | -18.4 | · | ·
COc1ccc(/C=C2\CC/C(=C\c3ccc(OC)c(OC)c3)C2=O)cc1OC | 51.5 | 51.1* | 64.7* | 45.1 | -3.8 | 6.8 | 31.9* | 49.5*
COC(=O)c1ccc(CSc2nnc(CS(=O)Cc3ccc(Br)cc3)n2-c2ccccc2)cc1 (stereo not drawn) | 11.3 | 39.3* | 16.4 | -4.0 | -6.9 | 18.7 | 0.5 | 14.6
Cc1ccc(C(C)C)c(OCc2ccc(C(=O)N/N=C/c3ccc(C(=O)O)cc3)cc2)c1 | -1.0 | 39.5* | 47.0 | -24.8 | -5.6 | -26.1 | 24.3* | 8.2
CN(C)c1cc(Nc2ccc(O)cc2)c([N+](=O)[O-])c2nonc12 | 13.0 | 1.5 | -26.6 | -1.5 | 5.0 | -5.7 | · | ·
C[C@@H]1CN([C@H](C)CO)C(=O)CCCn2nncc2CO[C@@H]1CN(C)C(=O)c1ccncc1 | 0.6 | 4.9 | -4.0 | -18.5 | -5.7 | 8.7 | · | ·
COc1cccc(-c2cc3nc(C)c(C)c(N4CCN(Cc5ccco5)CC4)n3n2)c1 | · | 0.0 | · | · | · | · | · | ·
Clc1ccc(CN2CCN(N=Cc3cccc(OCc4ccccc4)c3)CC2)cc1 | · | 1.3 | -1.8 | · | · | · | · | ·
